Reference: PubChem BioAssay (EPA / NIEHS)
Calls of active or inactive are those of the source. The calls were made as follows: active = hit-call score of the fitted dose curve at least 0.9, where 1 is the maximum; inactive = score below 0.9.

Columns and labels:
Conditions in all cases: mRNA level, 48 h; actives raise or lower the signal
[1] = read-out: Interleukin 6 Receptor (IL6R), IL6R (gene 3570); assay: LTEA_HepaRG_IL6R: Life Technologies and Expression Analysis (LTEA) Assay for Interleukin 6 Receptor (IL6R) using HepaRG (AID 2283510)
Outline: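 Concentration-response in human liver HepaRG cells: eight concentrations from 100 uM downward by half-logs, 48 h exposure, 0.5% DMSO vehicle. IL6R mRNA change measured by qRT-PCR and fitted in both directions relative to vehicle.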

[2] = read-out: Potassium channel subfamily K member 1 (KCNK1), KCNK1 (gene 3775); assay: LTEA_HepaRG_KCNK1: Life Technologies and Expression Analysis (LTEA) Assay for Potassium channel subfamily K member 1 (KCNK1) using HepaRG (AID 2283511)
Outline: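 Differentiated human HepaRG cells in serum-free induction medium were exposed in duplicate for 48 h to 8 half-log concentrations up to 100 uM in 0.5% DMSO. KCNK1 mRNA was measured by TaqMan qRT-PCR, normalized to ACTB, GAPDH and POLR2A, and fitted bidirectionally versus DMSO.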

[3] = read-out: Keratin 19 (KRT19), KRT19 (gene 3880); assay: LTEA_HepaRG_KRT19: Life Technologies and Expression Analysis (LTEA) Assay for Keratin 19 (KRT19) using HepaRG (AID 2283512)
Outline: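 Differentiated HepaRG cells in serum-free induction medium, exposed 48 h in duplicate to 8 half-log concentrations up to 100 uM in 0.5% DMSO. KRT19 mRNA by qRT-PCR, normalized to ACTB, GAPDH, POLR2A; bidirectional fit vs DMSO.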

[4] = read-out: JUN Transcription Factor, JUN (gene 3725); assay: LTEA_HepaRG_JUN: Life Technologies and Expression Analysis (LTEA) Assay for JUN Transcription Factor using HepaRG (AID 2283513)
Outline: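 Human HepaRG liver cells receive test chemicals in 0.5% DMSO for 48 h across an eight-point range topping at 100 uM. Expression changes in JUN are scored in both directions against the DMSO vehicle.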

[5] = read-out: Lipase C (LIPC), LIPC (gene 3990); assay: LTEA_HepaRG_LIPC: Life Technologies and Expression Analysis (LTEA) Assay for Lipase C (LIPC) using HepaRG (AID 2283514)
Outline: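 Differentiated human HepaRG cells in serum-free induction medium were exposed in duplicate for 48 h to eight concentrations (top 100 uM, half-log steps, 0.5% DMSO). LIPC mRNA was quantified by TaqMan qRT-PCR, normalized to ACTB, GAPDH and POLR2A, with bidirectional fitting versus DMSO.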

[6] = read-out: Lipoprotein lipase (LPL), LPL (gene 4023); assay: LTEA_HepaRG_LPL: Life Technologies and Expression Analysis (LTEA) Assay for Lipoprotein lipase (LPL) using HepaRG (AID 2283515)
Outline: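 Differentiated human HepaRG cells in serum-free induction medium were exposed in duplicate for 48 h to eight half-log concentrations (top 100 uM) in 0.5% DMSO. LPL mRNA was quantified by TaqMan qRT-PCR, normalized to ACTB, GAPDH and POLR2A.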

[7] = read-out: MicroRNA 122 (MIR122), gene 406906; assay: LTEA_HepaRG_MIR122: Life Technologies and Expression Analysis (LTEA) Assay for MicroRNA 122 (MIR122) using HepaRG (AID 2283516); also: the transcript read is the microRNA miR-122
Outline: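 HepaRG, 48 h exposure, 8-pt half-log from 100 uM, 0.5% DMSO; TaqMan qRT-PCR; bidirectional fit vs DMSO.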

[8] = read-out: matrix metalloproteinase-10 (MMP10), MMP10 (gene 4319); assay: LTEA_HepaRG_MMP10: Life Technologies and Expression Analysis (LTEA) Assay for matrix metalloproteinase-10 (MMP10) using HepaRG (AID 2283517)
Outline: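 HepaRG, collagen I, ~100,000 cells/well; serum-free induction medium; 48 h exposure, duplicate, 8-pt half-log to 100 uM, 0.5% DMSO. Readout: TaqMan qRT-PCR, normalized to ACTB/GAPDH/POLR2A; bidirectional fit vs DMSO.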

MYC, MYC (gene 4609) = assay: LTEA_HepaRG_MYC: Life Technologies and Expression Analysis (LTEA) Assay for MYC using HepaRG (AID 2283518)
Outline: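 Differentiated HepaRG cells exposed 48 h in serum-free induction medium to 8 concentrations (top 100 uM, half-log steps; 0.5% DMSO), duplicate. MYC mRNA measured by Fluidigm qRT-PCR, normalized to ACTB, GAPDH, POLR2A; bidirectional fit versus DMSO.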

[9] = read-out: matrix metalloproteinase-3 (MMP3), MMP3 (gene 4314); assay: LTEA_HepaRG_MMP3: Life Technologies and Expression Analysis (LTEA) Assay for matrix metalloproteinase-3 (MMP3) using HepaRG (AID 2283519)
Outline: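 Differentiated human HepaRG cells, plated 48 h on collagen I, were exposed in duplicate for 48 h in serum-free induction medium to eight half-log concentrations up to 100 uM in 0.5% DMSO. MMP3 mRNA was quantified by TaqMan qRT-PCR, normalised to ACTB, GAPDH and POLR2A.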

[10] = read-out: Paternally Expressed 10 (PEG10), PEG10 (gene 23089); assay: LTEA_HepaRG_PEG10: Life Technologies and Expression Analysis (LTEA) Assay for Paternally Expressed 10 (PEG10) using HepaRG (AID 2283520)
Outline: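 Chemicals tested on HepaRG cells for 48 h, highest concentration 100 uM. PEG10 expression assessed by qRT-PCR relative to DMSO control.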

[11] = read-out: Protein phosphatase 2A (PPP2R4), PTPA (gene 5524); assay: LTEA_HepaRG_PPP2R4: Life Technologies and Expression Analysis (LTEA) Assay for Protein phosphatase 2A (PPP2R4) using HepaRG (AID 2283522)
Outline: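 Gene-expression endpoint in HepaRG hepatic cells: 48 h treatment across eight half-log concentrations up to 100 uM in 0.5% DMSO. PPP2R4 mRNA by qRT-PCR, normalized to three endogenous control genes.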

[12] = read-out: Phosphatase and tensin (PTEN), PTEN (gene 5728); assay: LTEA_HepaRG_PTEN: Life Technologies and Expression Analysis (LTEA) Assay for Phosphatase and tensin (PTEN) using HepaRG (AID 2283523)
Outline: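 Differentiated human HepaRG cells, plated 48 h then switched to serum-free induction medium, were exposed in duplicate for 48 h to eight half-log concentrations up to 100 uM in 0.5% DMSO. PTEN mRNA measured by TaqMan qRT-PCR, normalized to ACTB/GAPDH/POLR2A, bidirectional fit versus DMSO.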

[13] = read-out: solute carrier (SLC22A1), SLC22A1 (gene 6580); assay: LTEA_HepaRG_SLC22A1: Life Technologies and Expression Analysis (LTEA) Assay for solute carrier (SLC22A1) using HepaRG (AID 2283524)
Outline: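 Human HepaRG cells were plated 48 h, switched to serum-free induction medium, then exposed in duplicate for 48 h to 8-point half-log series from 100 uM in 0.5% DMSO. SLC22A1 mRNA measured by qRT-PCR, normalized to ACTB/GAPDH/POLR2A, fitted bidirectionally versus DMSO.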

[14] = read-out: Pyruvate Dehydrogenase Kinase 4 (PDK4), PDK4 (gene 5166); assay: LTEA_HepaRG_PDK4: Life Technologies and Expression Analysis (LTEA) Assay for Pyruvate Dehydrogenase Kinase 4 (PDK4) using HepaRG (AID 2283525)
Outline: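 Differentiated human HepaRG cells, pre-cultured 48 h, were exposed in duplicate for 48 h in serum-free induction medium to eight half-log concentrations up to 100 uM in 0.5% DMSO. PDK4 mRNA was quantified by qRT-PCR, normalized to ACTB, GAPDH and POLR2A, bidirectional fitting versus DMSO.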

[15] = read-out: NAD(P)H dehydrogenase [quinone] 1 (NQO1), NQO1 (gene 1728); assay: LTEA_HepaRG_NQO1: Life Technologies and Expression Analysis (LTEA) Assay for NAD(P)H dehydrogenase [quinone] 1 (NQO1) using HepaRG (AID 2283526)
Outline: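 Human HepaRG hepatic cells received chemicals for 48 h in serum-free induction medium with 0.5% DMSO, up to 100 uM. Expression was assessed by TaqMan qRT-PCR against housekeeping controls and fitted bidirectionally against DMSO.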

[16] = read-out: Nuclear factor erythroid 2-related factor 2 (Homo sapiens) (UniProt Q16236); assay: LTEA_HepaRG_NFE2L2: Life Technologies and Expression Analysis (LTEA) Assay for Nuclear factor erythroid 2-related factor 2 (NFE2L2) Transcription Factor using HepaRG (AID 2283527);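 also: TaqMan qRT-PCR transcript level normalised to ACTB GAPDH and POLR2A housekeeping genes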
Outline: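 Differentiated human HepaRG cells in serum-free induction medium were exposed for 48 h to eight concentrations (top 100 uM, half-log dilutions, 0.5% DMSO), in duplicate. NFE2L2 mRNA was quantified by TaqMan qRT-PCR, normalized to ACTB, GAPDH and POLR2A, with bidirectional fitting versus DMSO.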

[17] = read-out: succinate dehydrogenase complex iron sulfur subunit B (SDHB), SDHB (gene 6390); assay: LTEA_HepaRG_SDHB: Life Technologies and Expression Analysis (LTEA) Assay for succinate dehydrogenase complex iron sulfur subunit B (SDHB) using HepaRG (AID 2283528)
Outline: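 Readout is SDHB transcript level by qRT-PCR, normalised to three housekeeping genes and fitted bidirectionally against 0.5% DMSO vehicle. Human HepaRG cells were treated for 48 h at up to 100 uM.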

[18] = read-out: Signal transducer and activator of transcription 3 (Homo sapiens) (UniProt P40763); assay: LTEA_HepaRG_STAT3: Life Technologies and Expression Analysis (LTEA) Assay for Signal transducer and activator of transcription (STAT3) using HepaRG (AID 2283529)
Outline: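 Differentiated human HepaRG cells in serum-free induction medium were exposed in duplicate for 48 h to eight half-log concentrations up to 100 uM in 0.5% DMSO. STAT3 mRNA was quantified by TaqMan qRT-PCR, normalized to ACTB, GAPDH and POLR2A, and fitted bidirectionally against DMSO.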

Measured: outcome

Chain of Nuclear factor erythroid 2-related factor 2 (Homo sapiens) (Q16236 whole entry, looked up): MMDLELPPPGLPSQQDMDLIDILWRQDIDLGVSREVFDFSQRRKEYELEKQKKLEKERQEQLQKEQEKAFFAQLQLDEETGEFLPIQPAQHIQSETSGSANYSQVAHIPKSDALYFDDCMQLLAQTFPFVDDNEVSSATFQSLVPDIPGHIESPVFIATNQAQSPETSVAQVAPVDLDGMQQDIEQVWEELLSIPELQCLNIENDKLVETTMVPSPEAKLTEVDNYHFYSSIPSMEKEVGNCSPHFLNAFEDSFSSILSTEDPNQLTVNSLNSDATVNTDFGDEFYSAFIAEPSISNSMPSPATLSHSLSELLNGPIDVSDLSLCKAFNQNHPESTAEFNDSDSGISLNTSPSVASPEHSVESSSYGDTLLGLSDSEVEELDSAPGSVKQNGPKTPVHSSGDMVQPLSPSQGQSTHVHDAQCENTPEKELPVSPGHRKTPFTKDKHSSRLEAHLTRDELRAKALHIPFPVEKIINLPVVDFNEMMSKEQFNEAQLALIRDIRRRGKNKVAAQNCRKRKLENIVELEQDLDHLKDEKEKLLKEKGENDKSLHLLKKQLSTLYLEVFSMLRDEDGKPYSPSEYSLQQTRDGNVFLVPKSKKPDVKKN
Chain of Signal transducer and activator of transcription 3 (Homo sapiens) (P40763 whole entry, looked up): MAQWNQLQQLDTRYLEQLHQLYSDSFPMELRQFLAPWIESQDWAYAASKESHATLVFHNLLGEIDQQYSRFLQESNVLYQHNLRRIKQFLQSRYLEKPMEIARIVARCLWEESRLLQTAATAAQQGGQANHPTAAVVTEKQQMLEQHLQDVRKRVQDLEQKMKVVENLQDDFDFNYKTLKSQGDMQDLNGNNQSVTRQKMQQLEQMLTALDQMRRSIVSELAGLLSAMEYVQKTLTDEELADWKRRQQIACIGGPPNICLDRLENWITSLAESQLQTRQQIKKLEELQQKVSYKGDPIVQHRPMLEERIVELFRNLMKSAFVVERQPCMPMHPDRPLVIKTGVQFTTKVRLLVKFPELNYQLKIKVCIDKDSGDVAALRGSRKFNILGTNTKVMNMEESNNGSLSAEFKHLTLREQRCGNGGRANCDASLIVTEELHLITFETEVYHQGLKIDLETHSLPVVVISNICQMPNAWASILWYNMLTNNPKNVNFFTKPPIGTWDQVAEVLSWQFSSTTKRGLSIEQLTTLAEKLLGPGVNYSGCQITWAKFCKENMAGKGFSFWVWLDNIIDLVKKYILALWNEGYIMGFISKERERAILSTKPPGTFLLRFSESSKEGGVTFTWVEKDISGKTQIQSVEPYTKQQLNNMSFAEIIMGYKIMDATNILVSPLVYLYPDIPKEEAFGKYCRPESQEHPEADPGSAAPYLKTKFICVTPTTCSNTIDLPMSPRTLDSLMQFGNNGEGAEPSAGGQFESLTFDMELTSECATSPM

N#Cc1c(Cl)cccc1Cl
inactive: all assays above

CC1(C)CCC(=Cc2ccc(Cl)cc2)C1(O)Cn1cncn1 (configuration not stated)
inactive: all assays above

CCSC(=O)N1CCCCCC1
inactive: all assays above
